Hit rate of the full screen: of about 5,500 compounds, about 2,000 (36%) were called active. About 18% were inconclusive and are not listed. Cut-off read from the data, not from the text of the source: active = normalized growth mostly below about 0.91 (no sharp cut-off); inconclusive = no clear call, values can overlap the other calls; inactive = mostly above about 0.92. Some of the results follow.
Assay: chemical genetic growth profiling, strain panel (AID 1159580);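 note: tested at 20 µM; growth read once vehicle control cultures reached saturation at 30 °C; 1 = growth at the plate median or of vehicle wells; lower values mean less growth of the strain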
Settings: growth OD

Measured: normalized growth

COc1ccc2c(c1OC)C(=O)O[C@H]2[C@H]1c2cc3c(cc2CCN1C)OCO3
inactive: S. cerevisiae deletion strains, locus YJR075W, strain HOC1, hits give low values 1 | S. cerevisiae deletion strains, locus YKL009W, strain mrt4, hits give low values 1.03 | S. cerevisiae deletion strains, locus YKL068W, hits give low values 1 | S. cerevisiae deletion strains, locus YKL085W, strain MDH1 (second series), hits give low values 1 | S. cerevisiae deletion strains, locus YKL085W, strain MDH1, hits give low values 1 | S. cerevisiae deletion strains, locus YKL160W, strain elf1, hits give low values 0.994 | S. cerevisiae deletion strains, locus YKL190W, strain CNB1, hits give low values 1 | S. cerevisiae deletion strains, locus YKR001C, strain vps1, hits give low values 1.03 | S. cerevisiae deletion strains, locus YKR026C, strain gcn3, hits give low values 1.01 | S. cerevisiae deletion strains, locus YKR091W, strain srl3, hits give low values 0.99 | S. cerevisiae deletion strains, locus YLL001W, strain dnm1, hits give low values 0.998 | S. cerevisiae deletion strains, locus YLL026W, hits give low values 1 | S. cerevisiae deletion strains, locus YLL041C, strain sdh2, hits give low values 1 | S. cerevisiae deletion strains, locus YLR027C, strain aat2, hits give low values 1 | S. cerevisiae deletion strains, locus YLR039C, strain RIC1, hits give low values 1.04 | S. cerevisiae deletion strains, locus YLR058C, strain SHM2, hits give low values 1 | S. cerevisiae deletion strains, locus YLR102C, strain apc9, hits give low values 1.01 | S. cerevisiae deletion strains, locus YLR113W, strain HOG1, hits give low values 1.05 | S. cerevisiae deletion strains, locus YLR221C, strain rsa3, hits give low values 0.998 | S. cerevisiae deletion strains, locus YLR258W, strain gsy2, hits give low values 1.01 | S. cerevisiae deletion strains, locus YLR262C, strain YPT6 (second series), hits give low values 1.01 | S. cerevisiae deletion strains, locus YLR262C, strain YPT6, hits give low values 1.03 | S. cerevisiae deletion strains, locus YLR268W, strain sec22, hits give low values 1.01 | S. cerevisiae deletion strains, locus YLR320W, strain mms22, hits give low values 1 | S. cerevisiae deletion strains, locus YLR330W, strain CHS5, hits give low values 1.01 | S. cerevisiae deletion strains, locus YLR342W, strain FKS1 (second series), hits give low values 0.981 | S. cerevisiae deletion strains, locus YLR342W, strain FKS1, hits give low values 0.996 | S. cerevisiae deletion strains, locus YLR357W, strain rsc2, hits give low values 1.03 | S. cerevisiae deletion strains, locus YLR370C, strain arc18, hits give low values 0.994 | S. cerevisiae deletion strains, locus YLR371W, strain rom2, hits give low values 1.02 | S. cerevisiae deletion strains, locus YLR384C, strain iki3, hits give low values 1 | S. cerevisiae deletion strains, locus YLR418C, strain cdc73, hits give low values 1.03 | S. cerevisiae deletion strains, locus YML016C, strain PPZ1, hits give low values 1 | S. cerevisiae deletion strains, locus YML032C, strain rad52, hits give low values 1.01 | S. cerevisiae deletion strains, locus YML120C, strain ndi1, hits give low values 0.987 | S. cerevisiae deletion strains, locus YML124C, strain tub3, hits give low values 1.01 | S. cerevisiae deletion strains, locus YMR058W, strain fet3, hits give low values 1 | S. cerevisiae deletion strains, locus YMR078C, strain ctf18, hits give low values 1 | S. cerevisiae deletion strains, locus YMR125W, strain sto1, hits give low values 0.991 | S. cerevisiae deletion strains, locus YMR129W, hits give low values 0.998 | S. cerevisiae deletion strains, locus YMR205C, strain PFK2, hits give low values 1 | S. cerevisiae deletion strains, locus YMR223W, strain ubp8, hits give low values 1 | S. cerevisiae deletion strains, locus YMR231W, strain pep5, hits give low values 0.999 | S. cerevisiae deletion strains, locus YMR263W, strain SAP30, hits give low values 1 | S. cerevisiae deletion strains, locus YMR307W, strain GAS1, hits give low values 1.05 | S. cerevisiae deletion strains, locus YNL067W, strain RPL9B, hits give low values 0.979 | S. cerevisiae deletion strains, locus YNL071W, strain lat1, hits give low values 0.994 | S. cerevisiae deletion strains, locus YNL128W, strain TEP1, hits give low values 0.984 | S. cerevisiae deletion strains, locus YNL153C, strain GIM3, hits give low values 1 | S. cerevisiae deletion strains, locus YNL183C, strain NPR1, hits give low values 0.979 | S. cerevisiae deletion strains, locus YNL209W, strain ssb2, hits give low values 1 | S. cerevisiae deletion strains, locus YNL233W, strain BNI4, hits give low values 1.01 | S. cerevisiae deletion strains, locus YNL248C, strain rpa49, hits give low values 0.988 | S. cerevisiae deletion strains, locus YNL250W, strain rad50, hits give low values 1 | S. cerevisiae deletion strains, locus YNL271C, strain bni1, hits give low values 1 | S. cerevisiae deletion strains, locus YNL298W, strain CLA4, hits give low values 1.01 | S. cerevisiae deletion strains, locus YNL307C, strain MCK1, hits give low values 1.01 | S. cerevisiae deletion strains, locus YNL322C, strain KRE1 (second series), hits give low values 1.01 | S. cerevisiae deletion strains, locus YNL322C, strain KRE1, hits give low values 1 | S. cerevisiae deletion strains, locus YNR049C, strain mso1, hits give low values 0.995 | S. cerevisiae deletion strains, locus YNR052C, strain pop2, hits give low values 0.999 | S. cerevisiae deletion strains, locus YOL006C, strain TOP1, hits give low values 1.03 | S. cerevisiae deletion strains, locus YOL012C, strain htz1 0.872 | S. cerevisiae deletion strains, locus YOL147C, strain pex11, hits give low values 1.01 | S. cerevisiae deletion strains, locus YOR001W, strain rrp6, hits give low values 0.995 | S. cerevisiae deletion strains, locus YOR061W, strain CKA2, hits give low values 1 | S. cerevisiae deletion strains, locus YOR069W, strain VPS5, hits give low values 0.997 | S. cerevisiae deletion strains, locus YOR070C, strain gyp1, hits give low values 0.995 | S. cerevisiae deletion strains, locus YOR080W, strain dia2, hits give low values 1 | S. cerevisiae deletion strains, locus YOR083W, strain WHI5, hits give low values 0.988 | S. cerevisiae deletion strains, locus YOR106W, strain vam3, hits give low values 1.02 | S. cerevisiae deletion strains, locus YOR136W, strain idh2, hits give low values 1 | S. cerevisiae deletion strains, locus YOR144C, strain elg1, hits give low values 1.01 | S. cerevisiae deletion strains, locus YOR184W, strain ser1, hits give low values 0.999 | S. cerevisiae deletion strains, locus YOR231W, strain MKK1, hits give low values 1.06 | S. cerevisiae deletion strains, locus YOR265W, strain rbl2, hits give low values 1 | S. cerevisiae deletion strains, locus YOR270C, strain vph1, hits give low values 0.998 | S. cerevisiae deletion strains, locus YOR290C, strain snf2, hits give low values 0.975 | S. cerevisiae deletion strains, locus YOR316C, strain cot1, hits give low values 1 | S. cerevisiae deletion strains, locus YPL051W, strain arl3, hits give low values 0.982 | S. cerevisiae deletion strains, locus YPL055C, strain LGE1, hits give low values 0.986 | S. cerevisiae deletion strains, locus YPL078C, strain atp4, hits give low values 0.996 | S. cerevisiae deletion strains, locus YPL106C, strain sse1, hits give low values 0.982 | S. cerevisiae deletion strains, locus YPL240C, strain hsp82, hits give low values 1 | S. cerevisiae deletion strains, locus YPL241C, strain CIN2, hits give low values 0.997 | S. cerevisiae deletion strains, locus YPL256C, strain CLN2, hits give low values 1.03 | S. cerevisiae deletion strains, locus YPR119W, strain clb2, hits give low values 1.01 | S. cerevisiae deletion strains, locus YPR141C, strain kar3, hits give low values 1.01 | S. cerevisiae deletion strains, locus YPR163C, strain tif3, hits give low values 1.02 | S. cerevisiae deletion strains, locus YPR167C, strain met16, hits give low values 1.01 | S. cerevisiae deletion strains, strain wtn01, hits give low values 1.01 | S. cerevisiae strains, strain wild type, hits give low values 0.982
